Assay [1] in a line: Viability qHTS for spleen associated tyrosine kinase inhibitor (SYKi) naive MV4-11 cells (AID 1963823). Also: nearly all actives have a fitted effect of over 40% in size. Also: potency is read from the fitted curve at half-maximal effect. In outline: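 SYKi-naive MV4-11 AML cells, 500 per well, were exposed to library compounds for 72 hr at 37 C, 5% CO2. Viability was then read by CellTiter-Glo luminescence after 10 min at room temperature.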
Background: qHTS replaces the single test concentration by a dilution series.

Assay [2] can be described thus: Quantitative highthroughput screen to assess conditional lethalithy of NOMO1 cells grown in RPMI1640 with untreated serum (RPMI+s) (AID 1963876). Also: nearly all actives have a fitted effect of over 35% in size. Also: potency is read from the fitted curve at half-maximal effect.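 As to Viability: 100% = DMSO wells and 0% = empty wells without cells.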 The procedure, abridged: (§1)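 Each medium arm—HPLM with 10% dialyzed FBS, or RPMI1640 with 5 mM glucose and 10% untreated or dialyzed FBS—was screened against an 11-point, 3-fold compound titration for 48 h at 37 °C, with CellTiter-Glo luminescence as endpoint.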

Assay [3] is described as follows: Quantitative highthroughput screen to assess conditional lethalithy of NOMO1 cells grown in RPMI1640 with dialyzed fetal bovine serum (RPMI+ds) (AID 1963877). Also: nearly all actives have a fitted effect of over 30% in size. Also: potency is read from the fitted curve at half-maximal effect.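 As to Viability: series mostly up to about 46 µM; 100% = DMSO control wells and 0% = empty wells.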 The procedure, abridged: as §1
The nature of assay [4]: Quantitative highthroughput screen to assess conditional lethalithy of NOMO1 cells grown in Human Plasma-Like Medium with dialyzed fetal bovine serum (HPLM+ds) (AID 1963878). Also: nearly all actives have a fitted effect of over 35% in size. Also: potency is read from the fitted curve at half-maximal effect.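 As to Viability: 100% = DMSO wells and 0% = empty wells on each plate.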 In outline: as §1
Assay [5] is described as follows: Quantitative highthroughput screen to assess conditional lethalithy of P12 Ichikawa cells grown in Human Plasma-Like Medium with dialyzed fetal bovine serum (HPLM+ds) (AID 1963879). Also: nearly all actives have a fitted effect of over 35% in size. Also: potency is read from the fitted curve at half-maximal effect. As to Viability: series mostly up to about 46 µM. Particulars: Potency: viability. In outline:
as §1

Assay [6] in a line: Quantitative highthroughput screen to assess conditional lethalithy of P12 Ichikawa cells grown in RPMI1640 with dialyzed fetal bovine serum (RPMI+ds) (AID 1963880). Also: nearly all actives have a fitted effect of over 35% in size. Also: potency is read from the fitted curve at half-maximal effect.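 As to Viability: 100% = DMSO wells and 0% = empty wells on each plate.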 The conditions noted are these: Potency: P12-Ichikawa viability. The procedure, abridged: as §1
Assay [7] is described as follows: Quantitative highthroughput screen to assess conditional lethalithy of P12 Ichikawa cells grown in RPMI1640 with untreated serum (RPMI+s) (AID 1963881). Also: nearly all actives have a fitted effect of over 35% in size. Also: potency is read from the fitted curve at half-maximal effect.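 As to Viability: series mostly up to about 46 µM; 100% = DMSO wells and 0% = empty wells without cells.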 Particulars: Potency: viability. In outline: as §1
Assay [8] in a line: Quantitative highthroughput screen to assess conditional lethalithy of SEM cells grown in Human Plasma-Like Medium with dialyzed fetal bovine serum (HPLM+ds) (AID 1963882). Also: nearly all actives have a fitted effect of over 35% in size. Also: potency is read from the fitted curve at half-maximal effect. As to Viability: series mostly up to about 46 µM. In outline: as §1
The nature of assay [9]: Quantitative highthroughput screen to assess conditional lethalithy of SEM cells grown in RPMI1640 with unreated serum (RPMI+s) (AID 1963883). Also: nearly all actives have a fitted effect of over 35% in size. Also: potency is read from the fitted curve at half-maximal effect.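 As to Viability: 100% = DMSO wells and 0% = empty wells without cells.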 In outline: as §1
Assay [10] can be described thus: Quantitative highthroughput screen to assess conditional lethalithy of SEM cells grown in RPMI1640 with dialyzed fetal bovine serum (RPMI+ds) (AID 1963884). Also: nearly all actives have a fitted effect of over 35% in size. Also: potency is read from the fitted curve at half-maximal effect.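 As to Viability: series mostly up to about 46 µM; 100% = DMSO control wells and 0% = empty wells without cells.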 The procedure, abridged: as §1
Assay [11] in a line: Cellular viability qHTS for adrenocortical cancer (ACC) cell line SW-13 (AID 1963989).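 Also: cells grown in serum-free medium with ITS supplement; % is scaled to controls: 0 for no effect and ±100 for the full control effect; nearly all actives have a fitted effect of over 65% in size.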 Particulars: SW-13 ACC cells viability, CellTiter-Glo, 48 h; activity (max response): stronger effect = lower value. The procedure, abridged: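 Here, serum-free SW-13 cultures were dosed up to 46 uM. Following 48 h, ATP-dependent luminescence (CellTiter-Glo) reported viable cells, and logistic modeling produced IC50 values.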

The nature of assay [12]: Cellular viability qHTS for adrenocortical cancer (ACC) cell line NCI-H295R (AID 1963990). Also: nearly all actives have a fitted effect of over 60% in size. Also: potency is read from the fitted curve at half-maximal effect. The procedure, abridged:
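Viability of NCI-H295R after 48 h of treatment (final up to 46 uM) measured through cellular ATP luminescence.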

The nature of assay [13]: Viability qHTS for spleen associated tyrosine kinase inhibitor (SYKi) drug resistant MV4-11 cells (AID 1963824). Also: nearly all actives have a fitted effect of over 35% in size. Also: potency is read from the fitted curve at half-maximal effect. The procedure, abridged: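 CellTiter-Glo luminescence, read 10 min after reagent addition, reports viability after a 72 hr compound exposure. Cells are an MV4-11 line made resistant to SYK inhibition, seeded at 500 per well onto compound-containing plates.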

“And” between values parts separate entries of the source, which are not always exact repeats. Equal values may be shown once. Records with an inconclusive call do not appear. Unmarked numbers belong to inactive results. The source made the active and inactive calls. Calls follow the shape of the dose curve; as a rule, active = well fitted curve in the direction sought with a large enough effect; inconclusive = small, poorly fitted or top-dose-only effect, or another doubt; inactive = no such curve, though single readings can be large; an effect the other way counts as inactive or inconclusive.

In the case of `Cc1ccc(NC(=O)C2(c3ccc4c(c3)OC(F)(F)O4)CC2)nc1-c1cccc(C(=O)O)c1`, the Potency result in assay [1] and in assay [12] was “inactive” each time. Besides, the Potency in [2] was 166 nM (active); in [3], 209 nM (active); in [4], 187 nM (active); in [5] it was 187 nM (active); in [6], 187 nM (active); in assay [7] it was 148 nM (active). In addition, the Potency was 93.5 nM (active) in [8], 74.3 nM (active) in assay [9] and 83.3 nM (active) in assay [10]. The activity (max response) in assay [11] is 4.62%.
On to `CN1CCC(c2c(O)cc(O)c3c(=O)cc(-c4ccccc4Cl)oc23)C1CO` (stereo unspecified), for which the results for the Potency in assay [1], in assay [13] and in assay [12] were 742 nM (active), 590 nM (active) and 3160 nM (active), respectively.
`NC(=O)c1cnc2[nH]ccc2c1NC1C2CC3C[C@H]1CC(O)(C3)C2` (stereo partly specified): the Potency in [1] is 105 nM (active); in assay [13], 468 nM (active). Moreover, in assay [12], the Potency result was “inactive”.
In the case of `CN(C)c1cccc(-c2c3c(=O)n(-c4ccccc4Cl)[nH]c3cc(=O)n2C)c1`, the Potency result in assay [1] and in [12] was “inactive” in each case. For the same compound, the Potency in assay [2] was 933 nM (active); in [3] it was 831 nM (active); in assay [4] it was 588 nM (active); in assay [5], 831 nM (active); in [6], 1170 nM (active); in assay [7] it was 1050 nM (active). Further, the Potency in assay [8] is 1050 nM (active); in [9], 1050 nM (active); in [10] it was 831 nM (active). For the same compound, the activity (max response) in assay [11] was -1.86%.
`C[C@]12CC[C@@H]3c4ccc(O)cc4CC[C@H]3[C@@H]1CC[C@@H]2O`: the Potency is 16600 nM (active) in assay [1], 14800 nM (active) in assay [13] and 7940 nM (active) in [12].
For `CC(=O)[C@H]1CC[C@H]2[C@@H]3CC=C4C[C@@H](O)CC[C@]4(C)[C@H]3CC[C@]12C`, the Potency in [1] is 5960 nM (active). In addition, the Potency entry in assay [2], in assay [3], in [4], in [5], in assay [6] and in assay [7] was “inactive” each time. The Potency result in [8], in assay [9] and in [10] was “inactive” throughout. Moreover, the activity (max response) in assay [11] was 14.9% and 3.3%.
With `COc1ccnc(CS(=O)c2nc3ccc(OC(F)F)cc3[nH]2)c1OC` (stereo unspecified), the Potency entry in assay [1], in assay [2], in [3], in assay [4], in [5] and in assay [6] was “inactive” each time. Also, the Potency result in assay [7], in [8], in [9] and in assay [10] was “inactive” each time. Also, in assay [11], the activity (max response) is -15.5% and -5.64%.
Turning to `CCOC(=O)C=C[C@H](C[C@@H]1CCNC1=O)NC(=O)[C@@H](CC(=O)[C@@H](NC(=O)c1cc(C)on1)C(C)C)Cc1ccc(F)cc1`, the Potency entry in assay [1], in [2], in assay [3], in assay [4], in assay [5] and in assay [6] was “inactive” each time. Also, the Potency entry in assay [7], in [8], in assay [9] and in assay [12] was “inactive” throughout. Moreover, the activity (max response) in assay [11] is -3.62%.
As for `CC(C)C(C)C=CC(C)C1CCC2C3=CC=C4CC(O)CCC4(C)C3CCC21C` (stereo unspecified), the Potency result in assay [1], in [2], in assay [3], in assay [4], in assay [5] and in assay [6] was “inactive” each time. In addition, the Potency entry in [7], in [8], in assay [9], in [10] and in assay [12] was “inactive” each time. Besides, in [11], the activity (max response) was 11.2%.
As for `CCN1/C(=C/C=C/c2sc3ccccc3[n+]2CC)Sc2ccccc21`, the Potency in assay [1] is 18.4 nM (active); in assay [13], 58 nM (active); in assay [12], 10000 nM (active).
Regarding `CC[N+](CC)(CC)CCOc1ccc(/C=C/c2ccccc2)cc1`, the Potency result in assay [1], in assay [13] and in assay [12] was “inactive” throughout.
For the compound `c1ccc(CNCc2ccc(CN3CCCNCCNCCCNCC3)cc2)nc1`, the Potency entry in assay [1], in assay [13] and in assay [12] was “inactive” each time.
With `Nc1ccc(C(=O)O)c(O)c1`, the Potency result in assay [1], in [13] and in [12] was “inactive” throughout.
`CCOC(=O)c1ccc(N)cc1`: the Potency entry in assay [1], in [13] and in [12] was “inactive” throughout.
Take `CN1c2ccccc2C(=O)N2CCc3c([nH]c4ccccc34)C21` (stereo unspecified): the Potency in assay [1] was 1640 nM (active). In addition, the Potency entry in assay [2], in assay [3], in assay [4], in assay [5], in [6] and in [7] was “inactive” each time. The Potency entry in [8], in [9] and in assay [10] was “inactive” throughout.
Take `CCN(CC)CCOc1ccc(/C(=C(\Cl)c2ccccc2)c2ccccc2)cc1`: the Potency in assay [1] was 9.44 µM (active) and 8.2 µM (active); in assay [13], 10.6 µM (active) and 10.3 µM (active); in assay [12] it was 7310 nM (active).

Source of the values: PubChem BioAssay (NCATS).
